Assay [1] has as its target Nuclear receptor coactivator 3 (Homo sapiens) (UniProt Q9Y6Q9). Nature of the assay: NCOA3 GAL4-fusion reporter inhibition – cell-based, luminescence, quadruplicate, confirmation (AID 588792;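 active means mean inhibition over 43.08%, the solvent-only control mean plus 3 SD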;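 further: 0% = DMSO treated cells and 100% = gossypol at 36 µM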). The settings on record: HEK293 GAL4-SRC3 luciferase reporter, at 3.6 µM, hits give high values.
The test system of assay [2] is transactivating tegument protein VP16 (Human herpesvirus 1), Gal4-VP16 luciferase reporter. As to the kind of experiment: repression of VP16-driven luciferase reporter – cell-based, luminescence, high throughput, counter-screen for SRC3 inhibitor project (AID 588794; in the data active means inhibition above about 30%). The settings on record: mammalian cells, at 3.6 µM, hits give high values. In general terms: Reporter assays use an easily measured gene product as a stand-in for the process of interest.

A short description of assay [3]: StAR promoter reporter inhibitors, counter-screen for LRH-1 inverse agonist project, cell-based, luminescence, high throughput (AID 651611). The settings on record: StAR promoter luciferase reporter counterscreen, at 3.6 µM, hits give high values.
Assay [4] has as its target Nuclear receptor subfamily 5 group A member 2 (Homo sapiens) (UniProt O00482). As to the kind of experiment: NR5A2 activity suppression in reporter cells – cell-based, luminescence, confirmation (AID 651613; in the data active means inhibition above about 42%;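 further: HEK293T cells co-transfected with LRH-1 and StAR promoter luciferase reporter; 0% = vehicle wells and 100% = parental cells lacking receptor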). The settings on record: cell-based LRH-1 luciferase reporter, inverse agonism; at 3.6 µM; hits give high values.
For assay [5], the target named is Steroidogenic factor 1 (Homo sapiens) (UniProt Q13285). As to the kind of experiment: inverse agonism at SF1 nuclear receptor – cell-based, luminescence, high throughput, counter-screen for LRH-1 inverse agonist project (AID 651614; in the data active means inhibition above about 44%;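 further: cells cotransfected with StAR promoter reporter and SF1 expression vector; 0% = vehicle on cells with receptor and 100% = vehicle on cells lacking receptor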). The settings on record: cell-based SF1 luciferase reporter, at 3.6 µM, hits give high values. (A counterscreen serves to expose hits that act by an unwanted route or on another target.)
Sequence of Steroidogenic factor 1 (Homo sapiens) (Q13285 whole entry, looked up): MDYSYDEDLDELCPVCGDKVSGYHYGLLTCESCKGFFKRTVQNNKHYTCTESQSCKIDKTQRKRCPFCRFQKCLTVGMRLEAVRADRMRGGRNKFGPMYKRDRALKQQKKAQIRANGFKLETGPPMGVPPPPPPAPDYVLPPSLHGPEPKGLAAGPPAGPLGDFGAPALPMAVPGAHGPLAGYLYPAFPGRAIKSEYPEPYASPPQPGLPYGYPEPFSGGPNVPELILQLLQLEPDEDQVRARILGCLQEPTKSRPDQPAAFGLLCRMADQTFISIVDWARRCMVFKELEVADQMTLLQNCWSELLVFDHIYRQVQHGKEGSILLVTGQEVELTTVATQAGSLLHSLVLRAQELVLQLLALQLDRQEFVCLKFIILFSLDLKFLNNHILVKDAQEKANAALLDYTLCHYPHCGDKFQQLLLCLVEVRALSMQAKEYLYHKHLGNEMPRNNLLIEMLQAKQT

Assay [6] can be described thus: compounds suppressing VP16-driven luciferase signal – cell-based, luminescence, high throughput, counter-screen for LRH-1 inverse agonist project (AID 651615; in the data active means inhibition above about 33%). The settings on record: Gal4-VP16 luciferase reporter cells, at 3.6 µM, hits give high values.
For assay [7], the system named is transactivating tegument protein VP16 (Human herpesvirus 1). As to the kind of experiment: compounds suppressing VP16-driven luciferase signal – cell-based, luminescence, single concentration, counter-screen for SRC2 inhibitor project (AID 652007; in the data active means inhibition above about 36%). As to conditions: cell-based VP16 transactivation luciferase reporter, at 8.9 µM, hits give high values.
Assay [8] addresses Nuclear receptor coactivator 2 (Homo sapiens) (UniProt Q15596). As to the kind of experiment: inhibition of GAL4-SRC2 driven luciferase expression – cell-based, luminescence, HEK293, triplicate, confirmation (AID 652008;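 active means mean inhibition above 46.5%, the solvent-only control mean plus 3 SD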;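 further: 0% = DMSO-treated cells and 100% = Gossypol at 36 µM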). As to conditions: HEK293 GAL4-SRC2 luciferase reporter, at 8.9 µM, hits give high values.

From PubChem BioAssay come the findings set out here.

A word on the inhibition: it is the change of the read-out against control, counted positive when it falls.

Unmarked numbers belong to inactive results. The source made the active and inactive calls. Unless noted, no stated cut-off is given here; in the data, active means inhibition above about 28%; inactive means the rest.

Sequence of Nuclear receptor coactivator 2 (Homo sapiens) (Q15596 whole entry, looked up, the tested form may be a part): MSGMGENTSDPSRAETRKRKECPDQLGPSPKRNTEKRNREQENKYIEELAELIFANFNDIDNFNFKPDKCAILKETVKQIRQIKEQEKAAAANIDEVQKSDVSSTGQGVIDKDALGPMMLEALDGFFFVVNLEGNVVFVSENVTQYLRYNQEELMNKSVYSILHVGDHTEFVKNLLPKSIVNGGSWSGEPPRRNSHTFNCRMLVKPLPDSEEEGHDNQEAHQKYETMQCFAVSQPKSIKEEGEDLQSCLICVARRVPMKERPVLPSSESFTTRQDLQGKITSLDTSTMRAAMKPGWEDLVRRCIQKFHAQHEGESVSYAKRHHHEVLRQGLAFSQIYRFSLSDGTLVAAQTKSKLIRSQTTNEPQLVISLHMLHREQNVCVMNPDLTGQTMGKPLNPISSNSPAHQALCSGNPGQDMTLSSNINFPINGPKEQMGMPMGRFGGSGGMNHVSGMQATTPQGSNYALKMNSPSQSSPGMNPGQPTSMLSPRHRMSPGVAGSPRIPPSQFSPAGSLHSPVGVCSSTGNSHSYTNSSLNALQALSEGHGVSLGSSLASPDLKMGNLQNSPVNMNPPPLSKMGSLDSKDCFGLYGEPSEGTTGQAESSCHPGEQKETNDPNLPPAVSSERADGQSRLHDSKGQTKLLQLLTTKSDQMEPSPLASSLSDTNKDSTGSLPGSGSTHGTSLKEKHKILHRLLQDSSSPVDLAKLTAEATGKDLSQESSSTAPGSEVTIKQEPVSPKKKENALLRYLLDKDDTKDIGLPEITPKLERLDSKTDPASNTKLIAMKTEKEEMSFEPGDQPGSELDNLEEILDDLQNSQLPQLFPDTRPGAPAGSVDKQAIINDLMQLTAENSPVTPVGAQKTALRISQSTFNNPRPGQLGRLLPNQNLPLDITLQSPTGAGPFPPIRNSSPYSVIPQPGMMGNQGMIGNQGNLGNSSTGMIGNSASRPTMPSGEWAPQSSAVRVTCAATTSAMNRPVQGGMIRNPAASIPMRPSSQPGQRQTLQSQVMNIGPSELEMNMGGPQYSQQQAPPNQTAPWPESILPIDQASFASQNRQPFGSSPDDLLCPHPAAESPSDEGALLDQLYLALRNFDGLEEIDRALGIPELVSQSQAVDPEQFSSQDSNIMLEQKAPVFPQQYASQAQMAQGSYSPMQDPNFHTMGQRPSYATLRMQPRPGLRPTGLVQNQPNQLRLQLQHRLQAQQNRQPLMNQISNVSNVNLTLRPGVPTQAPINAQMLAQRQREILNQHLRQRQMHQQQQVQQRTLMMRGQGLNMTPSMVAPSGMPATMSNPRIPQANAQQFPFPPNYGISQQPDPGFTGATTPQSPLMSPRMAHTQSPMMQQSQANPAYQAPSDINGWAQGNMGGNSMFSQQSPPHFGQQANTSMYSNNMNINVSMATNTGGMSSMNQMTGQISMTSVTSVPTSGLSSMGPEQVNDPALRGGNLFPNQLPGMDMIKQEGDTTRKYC
Sequence of Nuclear receptor subfamily 5 group A member 2 (Homo sapiens) (O00482 whole entry, looked up): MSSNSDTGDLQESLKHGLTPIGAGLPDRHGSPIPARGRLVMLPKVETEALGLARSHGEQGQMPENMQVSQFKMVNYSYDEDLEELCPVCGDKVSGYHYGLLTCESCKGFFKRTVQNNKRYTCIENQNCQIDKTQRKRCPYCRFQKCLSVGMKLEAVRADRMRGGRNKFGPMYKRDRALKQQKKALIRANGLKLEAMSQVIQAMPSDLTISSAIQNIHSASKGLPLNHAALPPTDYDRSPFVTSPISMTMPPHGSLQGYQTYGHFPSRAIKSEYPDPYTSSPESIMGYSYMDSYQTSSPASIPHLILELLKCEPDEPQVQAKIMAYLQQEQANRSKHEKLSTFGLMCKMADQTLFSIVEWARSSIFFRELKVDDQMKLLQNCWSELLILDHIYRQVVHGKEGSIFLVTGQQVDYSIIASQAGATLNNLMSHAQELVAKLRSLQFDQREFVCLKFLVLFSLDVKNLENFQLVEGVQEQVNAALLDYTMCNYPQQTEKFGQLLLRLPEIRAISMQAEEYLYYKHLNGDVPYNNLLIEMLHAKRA
Sequence of Nuclear receptor coactivator 3 (Homo sapiens) (Q9Y6Q9 whole entry, looked up, the tested form may be a part): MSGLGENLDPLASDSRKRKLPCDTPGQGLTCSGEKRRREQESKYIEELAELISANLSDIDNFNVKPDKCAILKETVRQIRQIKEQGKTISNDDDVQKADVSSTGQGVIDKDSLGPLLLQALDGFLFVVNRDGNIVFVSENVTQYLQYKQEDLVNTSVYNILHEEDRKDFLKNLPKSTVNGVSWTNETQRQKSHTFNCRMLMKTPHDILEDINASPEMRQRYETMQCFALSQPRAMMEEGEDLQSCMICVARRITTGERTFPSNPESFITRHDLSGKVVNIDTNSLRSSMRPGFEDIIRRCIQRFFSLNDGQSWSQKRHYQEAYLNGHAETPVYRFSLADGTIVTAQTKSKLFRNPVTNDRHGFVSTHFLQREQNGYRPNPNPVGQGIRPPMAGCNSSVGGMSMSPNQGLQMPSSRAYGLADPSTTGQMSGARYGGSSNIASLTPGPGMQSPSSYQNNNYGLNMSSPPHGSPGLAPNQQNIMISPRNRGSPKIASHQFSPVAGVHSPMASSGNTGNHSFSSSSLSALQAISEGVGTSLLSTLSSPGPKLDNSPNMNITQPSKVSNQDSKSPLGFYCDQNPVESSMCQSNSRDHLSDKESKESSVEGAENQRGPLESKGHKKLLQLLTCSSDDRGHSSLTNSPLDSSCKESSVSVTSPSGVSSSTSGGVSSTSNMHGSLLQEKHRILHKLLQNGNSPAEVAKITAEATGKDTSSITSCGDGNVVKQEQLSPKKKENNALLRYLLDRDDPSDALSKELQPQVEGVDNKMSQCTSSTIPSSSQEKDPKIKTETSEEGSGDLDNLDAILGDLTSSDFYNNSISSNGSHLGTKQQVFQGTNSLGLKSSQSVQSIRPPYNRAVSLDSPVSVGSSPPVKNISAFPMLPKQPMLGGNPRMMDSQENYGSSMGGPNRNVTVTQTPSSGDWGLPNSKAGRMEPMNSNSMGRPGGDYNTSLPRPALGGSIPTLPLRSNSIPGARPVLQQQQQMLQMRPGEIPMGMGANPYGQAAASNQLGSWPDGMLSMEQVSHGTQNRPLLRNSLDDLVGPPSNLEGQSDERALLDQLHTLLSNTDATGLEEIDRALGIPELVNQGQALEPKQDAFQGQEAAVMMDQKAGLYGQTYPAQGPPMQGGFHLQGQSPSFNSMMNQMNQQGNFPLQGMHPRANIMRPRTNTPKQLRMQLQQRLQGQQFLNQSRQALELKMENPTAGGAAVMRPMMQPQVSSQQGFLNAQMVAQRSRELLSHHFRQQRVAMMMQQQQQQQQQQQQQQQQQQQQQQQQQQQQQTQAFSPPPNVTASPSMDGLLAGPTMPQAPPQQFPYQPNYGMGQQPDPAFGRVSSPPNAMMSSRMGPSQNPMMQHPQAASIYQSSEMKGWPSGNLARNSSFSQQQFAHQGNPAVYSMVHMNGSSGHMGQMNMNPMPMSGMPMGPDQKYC

Take `CCC(C)(C)c1ccc(OCCCC[n+]2ccccc2)c(C(C)(C)CC)c1`: the inhibition in assay [1] was 26.1%; in assay [2], 37.4% (active); in assay [3], 16.3%; in assay [4], 64% (active); in assay [5], 55.6% (active); in assay [6], 60.8% (active).
`CCOc1cc(/C=C2\N=C(SC(C)C(N)=O)N(c3ccc(OC(F)F)cc3)C2=O)ccc1O` (centres undefined): the inhibition is 27.6% in assay [1]; 58% (active) in assay [2]; 59.3% (active) in assay [3]; 65.4% (active) in assay [4]; 73% (active) in assay [5]; 73.1% (active) in assay [6].
As to `CCCCCc1ccc(OCCCC[n+]2cccc(C)c2)c(CCCCC)c1`, the inhibition in assay [1] was 17.4%; in assay [2] it was 39% (active); in assay [3] it was 31.7% (active); in assay [4], 74.2% (active); in assay [5] it was 68.9% (active); in assay [6], 71.2% (active).
For the compound `C#CC(=O)N(c1ccc(OC)c(OC)c1)C(C(=O)NC1CCCC1)c1cccs1` (centres undefined), the inhibition was 25.2% in assay [1]; -2.4% in assay [2]; 17.7% in assay [3]; 57.3% (active) in assay [4]; 35.4% in assay [5]; 10.9% in assay [6].
For `Cn1nccc1C(=O)NC1CCCc2c1cnn2-c1ccc(C(C)(C)C)cc1` (centres undefined), the inhibition is 15% in assay [1]; 49.3% (active) in assay [2]; 42.5% (active) in assay [3]; 63.5% (active) in assay [4]; 69.7% (active) in assay [5]; 58.2% (active) in assay [6].
As to `O=C(N/N=C\c1ccc([N+](=O)[O-])s1)c1cncc(Br)c1`, the inhibition in assay [1] is 32.5%; in assay [2], 22.9%; in assay [3], 57.4% (active); in assay [4], 79.7% (active); in assay [5], 72.9% (active); in assay [6] it was 56.9% (active).
As to `Cc1ccc(NC(=O)c2cc(Cl)ccc2[N+](=O)[O-])cc1C`, the inhibition in assay [1] was 27.3%; in assay [2], 18.5%; in assay [3] it was 16.6%; in assay [4] it was 36.5%; in assay [5], 34.6%; in assay [6], 19.6%.
With `COc1ccc(NC(=O)c2cc(-c3cc(Cl)ccc3C)n[nH]2)cc1OC`, the inhibition in assay [1] was 20.2%; in assay [2] it was 50.6% (active); in assay [3], 30.7% (active); in assay [4], 57% (active); in assay [5] it was 61.1% (active); in assay [6] it was 64.4% (active).
In the case of `O=C(Nc1ccc(S(=O)(=O)Nc2ccccc2)cc1)c1ccc(CN2CCOCC2)cc1`, the inhibition was 9.71% in assay [1]; 36% (active) in assay [2]; 21.8% in assay [3]; 56.4% (active) in assay [4]; 57.4% (active) in assay [5]; 57.6% (active) in assay [6].
As for `CC(=O)c1cn(CC(=O)Nc2ccc(C)cc2C)c2ccccc12`, the inhibition in assay [1] was 11.1%; in assay [2], 28.2%; in assay [3], 11.3%; in assay [4], 71.5% (active); in assay [5] it was 64.5% (active); in assay [6], 47.4% (active).
As for `CCOc1ccc(Nc2cc(C)nc(-n3nc(C)cc3C)n2)cc1`, the inhibition in assay [1] was 32.9%; in assay [2], 8.98%; in assay [3], 46.8% (active); in assay [4] it was 52.9% (active); in assay [5], 64.8% (active); in assay [6], 57.4% (active). The inhibition is -8.07% in assay [7] and 16.3% in assay [8].
With `O=C(NCc1cccnc1)/C(=C\c1ccc(-c2cccc(Cl)c2)o1)S(=O)(=O)c1ccccc1`, the inhibition in assay [1] is 37.8%; in assay [2], 13.6%; in assay [3], 61.8% (active); in assay [4], 87.1% (active); in assay [5], 89.3% (active); in assay [6] it was 74.9% (active). The inhibition was 44% (active) in assay [7] and 53.1% (active) in assay [8].
With `CCNc1nc(NC(C)(C)C)nc(SC(C(C)=O)C(C)=O)n1`, the inhibition is 23.3% in assay [1]; 32% (active) in assay [2]; 60.2% (active) in assay [3]; 72.4% (active) in assay [4]; 64.2% (active) in assay [5]; 49.4% (active) in assay [6].
With `O=C(N/N=C/c1c(O)ccc2ccccc12)c1[nH]ncc1Br`, the inhibition in assay [1] was 58.8% (active); in assay [2], 53.9% (active); in assay [3], 77.2% (active); in assay [4], 95.8% (active); in assay [5] it was 83.8% (active); in assay [6] it was 73.6% (active).
On to `Cc1cc(C)c[n+](C(C)C(=O)c2ccc(-c3ccccc3)cc2)c1` (centres undefined), for which the inhibition in assay [1] was 16.9%; in assay [2] it was 40.2% (active); in assay [3] it was 29.7% (active); in assay [4] it was 81.4% (active); in assay [5] it was 66.4% (active); in assay [6], 64.2% (active).
`O=C(CCl)N(c1ccccc1)C1CCCCC1`: the inhibition in assay [1] is 30.5%; in assay [2] it was -7.5%; in assay [3], 43.5% (active); in assay [4], 70.4% (active); in assay [5], 66.2% (active); in assay [6], 16.5%. Besides, the inhibition in assay [7] was 55.6% (active); in assay [8] it was 57.8% (active).
As for `Cc1ccccc1C(=O)N/N=C/c1ccc([N+](=O)[O-])s1`, the inhibition was 6.45% in assay [1]; 8.35% in assay [2]; 46.1% (active) in assay [3]; 73.2% (active) in assay [4]; 65% (active) in assay [5]; 24.8% in assay [6]. Further, the figures for the inhibition in assay [7] and in assay [8] were 64.2% (active) and 63.1% (active), respectively.
For `COC(=O)c1ccc(COC(=O)c2[nH]c(C)c(C(C)=O)c2C)o1`, the inhibition in assay [1] was 19.6%; in assay [2], 15.9%; in assay [3], 12.8%; in assay [4] it was 54.4% (active); in assay [5] it was 38.7%; in assay [6] it was 41% (active).
Consider `O=C(OCC12CC3CC(CC(C3)C1)C2)c1ccc(NCc2cc(O)ccc2O)cc1`, for which the inhibition was 88.3% (active) in assay [1]; 47.5% (active) in assay [2]; 48.6% (active) in assay [3]; 56.9% (active) in assay [4]; 67.2% (active) in assay [5]; 72.7% (active) in assay [6]. In addition, the inhibition is 97% (active) in assay [7] and 96.5% (active) in assay [8].
